# Measured values as given in ChEMBL document CHEMBL3988442, “University of Dundee, Small-Polar-MMV Screening Library” (2021).
# In all, about 66,000 compounds went through this assay and about 960 (1.5%) showed an effect of 50% or more. This excerpt belongs to a sample that is enriched for strong results.
# Test system: Trypanosoma brucei
# Assay: Trypanosoma brucei 72 hour study
# Format: functional, organism-based
# Parameters: scale not given: in the data most compounds retested in dose-response had high values
Compound,"Percent Effect (30 µM, 30.03 µM) [%]","Percent Effect (30.3 µM, […]) [%]"
CC(C)C1CC(=O)Nc2c1cnn2Cc1ccco1 (centres undefined),5.524,
Cc1nn(CC(=O)N2CCN(Cc3cn(C)nc3C)CC2)cc1Br,-22.12,
Cc1cc(N2CCc3cncnc3C2)n2nc(C(F)(F)F)nc2n1,-22.1,
CCC1c2ccc(C)n2CCN1C(=O)Cn1cnc2sc(C)cc2c1=O (centres undefined),,55.61
Clc1ccc(C2NCCc3cc4c(cc32)OCCO4)cc1 (centres undefined),,-20.9
CCC(=O)N1Cc2nccn2CC(CN(C)Cc2cccnc2)C1.O=C(O)C(F)(F)F.O=C(O)C(F)(F)F (centres undefined),3.591,
COCC(=O)N1CCCC(COc2ccccc2C)C1 (centres undefined),-51.53,
CC(=O)NCc1nc(CCOc2ccc(Cl)cc2)no1,-81.13,
Cc1ccc2nc(-c3nc4c([nH]3)CC(C)(C)CNC4=O)cn2c1,106.8,
CN1CCCC[C@@H]2[C@H]1[C@@H](c1ccccc1)CCN2C(=O)c1ccncc1,,2.626
CN(C)c1ccc(-c2cc(C(=O)O)cc(S(=O)(=O)NC3CC3)c2)cc1,102.4,
CC(C)Oc1ncc(C(=O)N2CCC(N(C)C)CC2)cc1Cl,,99.1
Cc1ccc(C2COCCN2C(=O)c2ccc(N(C)C)cc2)o1 (centres undefined),5.525,
Cc1ccccc1C(=O)N1CCOCC1CN(C)C.O=CO (centres undefined),,13.8
O=C(O)C(F)(F)F.O=C1N(CC2CC2)CCC12CCN(c1ncccn1)CC2,,-19.41
Cn1cc(CN2CCC3(CCN(c4cnn(C)c4)C3=O)C2)cn1.O=C(O)C(F)(F)F (centres undefined),-6.498,
O=C(c1c(O)cc(F)cc1F)N1CCc2cnccc21,-42.5,
CCNc1nc(-c2cccnc2)c(-c2ccnc(NS(C)(=O)=O)n2)s1,,1.048
COc1cccc(CNc2cc(CO)ccc2Cl)c1,,-53.68
Cl.c1nnc(Nc2cncc(C3CCCN3)n2)s1 (centres undefined),,-8.347
CC(C)(C)c1cnc(CN2CCC(CN3CCOCC3)CC2)o1,,1.879
Cc1cc(CCC(N)=O)cc(C2CCCN2Cc2cnc(C)nc2)n1 (centres undefined),,-5.889
CSc1nccc(N2CCC3(CCCN(Cc4ccc(F)cc4)C3)C2)n1 (centres undefined),,100.4
CC1N(c2cnn(C)c2)C(=O)COC12CCN(c1ccccn1)CC2.O=C(O)C(F)(F)F (centres undefined),,-14.53
Cc1cccc2nc(-c3nc4c([nH]3)CCCNC4=O)cn12,66.46,

Compound,"Percent Effect (30 µM, 30.03 µM) [%]","Percent Effect (30.3 µM, […]) [%]"
O=C(O)C(F)(F)F.O=C(c1ccc[nH]1)N1CCn2cc(CN3CCCC3)nc2C1,-5.056,
Cl.c1ncc(-c2ccc(C3CNCCO3)nc2)cn1 (centres undefined),,-18.07
Cc1ccc(NC2CCN(C(=O)c3ccsc3)CC2)nn1,-24.89,
CSc1ccc(-c2nc(CN3CCC(C(N)=O)CC3)c(C)o2)cc1,22.66,
COc1ccc(CN2CC(=O)N(c3ccc(C)cc3)CC2C)cc1O (centres undefined),-20.88,
CC1CCN(S(=O)(=O)c2cccnc2)c2ccccc2S1 (centres undefined),80.08,
OC1(CN2CCC(Oc3cccc(C(F)(F)F)c3)CC2)CNCCOC1 (centres undefined),-13.41,
CCn1ccnc1C1CCN(Cc2cccc(Cl)c2)CC1,-40.4,
COc1ccc(C)cc1S(=O)(=O)NCC(c1cccn1C)N(C)C (centres undefined),-85.17,
Cc1nnc(N2CC[C@H](OCC3CC3)[C@@H](Cc3ccccc3)C2)s1.O=C(O)C(F)(F)F,-16.49,
Cc1nc[nH]c1CN1CCN(C(=O)CN2CCCC2)[C@H]2CS(=O)(=O)C[C@H]21,8.106,
COc1ccc(C2Nc3cc(Cl)ccc3C3=NCCN32)cc1CO (centres undefined),,83.77
CSc1ccc(CN2CCCC3(CNC(=O)c4ccccc4O3)C2)cc1 (centres undefined),,60.61
CC(NC(=O)c1ccc(=O)n(C)c1)c1ccccc1-n1cccn1 (centres undefined),-14.43,
COc1ccc2c(ccn2CCCN)c1.O=C(O)C(=O)O,0.08661,
CC(C)Oc1cc(N2CC[C@H](CO)[C@@H](O)C2)nc(N)n1,-21.24,
COCCN1C[C@H](OCc2csc(C)n2)[C@H]2COC[C@H]21.O=C(O)C(F)(F)F.O=C(O)C(F)(F)F,-14.33,
Cc1ccc(-c2ccccc2CC2CNCCNC2=O)c(C)c1.Cl (centres undefined),,25.6
CN(Cc1ccccn1)C1COC2(CCN(Cc3nccs3)CC2)C1 (centres undefined),58.22,
O=C(NCc1cccs1)[C@H]1CC[C@@H]2[C@@H](CCN2C2CCC2)O1.O=C(O)C(F)(F)F,-12.3,
O=C(c1ccc(F)cc1)N1C[C@@H]2CN(c3ncccn3)C[C@@H]2C1,,-32.62
CN(C)S(=O)(=O)c1ccc(-c2nc(C#N)c(NC(C)(C)C)o2)o1.Cl,94.64,
CN1CC2(CCN(C(=O)c3cccnc3)CC2)c2cccc(F)c21.Cl,,-15.84
COc1cccc(CNC2CCc3ccc(C)cc32)n1 (centres undefined),102.5,
